Shown are actives, neighbours in structure and some others; about 3.1% of the full set was active somewhere.
C8 TRAIL sens: sensitizes caspase-8 expressing cells to TRAIL | NB7+C8 cells + TRAIL, ATPlite viability luminescence | inhibition (viability loss, TRAIL sensitization), % at 10 µM | 360,000 compounds, 1% hits | AID 624354;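 active means compounds causing at least 50% loss of cell viability in the single-dose screen, relative to plate controls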
CF NFkB block: blocks PAF-induced NF-kB reporter in cystic fibrosis cells | KKLEB NF-kB-GFP reporter, GFP fluorescence overnight | inhibition, % at 5 µM | 360,000 compounds, 0.86% hits | AID 588850;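 active means at least 50% inhibition at 5 µM, scaled per plate between neutral and stimulator controls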;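 further: PAF is a Pseudomonas aeruginosa culture filtrate used as stimulus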
PPC-1+TRAIL kill: compounds killing PPC-1 cancer cells with TRAIL present (potentiator screen, no TRAIL-free arm). PPC-1 cells + TRAIL, ATPLite viability luminescence. AID 1443. 220,000 compounds, 0.41% hits. cell killing (% activity), % at 4 µM or 5 µM;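 active means cell killing above 50% in the first pass at 4 µM, then a duplicate retest at 5 µM averaging 50% or more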
KKLEB tox: reduces viability of KKLEB cystic fibrosis airway cells; activity change (cytotoxicity), % at 5 µM; 360,000 compounds, 0.36% hits; KKLEB CF airway cells viability, ATPlite luminescence, overnight; active compounds read low; cells stimulated with P. aeruginosa culture filtrate;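 active means corrected activity change at or below -50% at 5 µM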
Peg3 promoter: reduces Peg3 promoter-driven luciferase expression in HeLa | HeLa PEG-Prom luciferase reporter, luminescence, overnight | inhibition, % at 20 µM | 360,000 compounds, 1.7% hits | AID 588405;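 active means inhibition of at least 50% at 20 µM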
HIF-2a inh: inhibitors of HIF-2a; 786-0 RCC cells HIF-2a reporter, luciferase luminescence, overnight; inhibition, % at 18.8 µM; 360,000 compounds, 0.72% hits; AID 624352;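 active means inhibition of the luminescence signal of 40% or more relative to plate controls, in a single-dose primary screen at 18.75 µM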
CF NFkB inh conf: CF NF-kB inhibition confirmation, single concentration. shares compounds with CF NFkB block. KKLEB CF airway cells, PAF-induced NF-kB-GFP fluorescence, overnight. inhibition, % at 5 µM. 1,300 compounds, 64% hits; in the data active means inhibition above about 40%;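 further: stimulus PAF is a Pseudomonas aeruginosa filtrate and not platelet activating factor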
Each line names hits and unclear results; the compound was inactive in the other large screens (follow-up assays come after a bar, where shown).

CC[C@@H]1CC=C[C@H]2[C@H]1C(=O)N(Cc1ccccc1)[C@H]2c1ccoc1	CF NFkB block 59, Peg3 promoter 88 | CF NFkB inh conf inactive
O=C(Nc1ccc(Oc2ccc(NC(=O)Nc3ccc([N+](=O)[O-])cc3)cc2)cc1)Nc1ccc([N+](=O)[O-])cc1	CF NFkB block 52 | CF NFkB inh conf 61
Cc1cc(C)c(C(N)=O)c(Nc2cccc3ccccc23)n1	CF NFkB block 50 | CF NFkB inh conf inactive
CC1CN(C(=O)c2ccccc2C(=O)c2ncc[nH]2)CC(C)O1 (configuration not stated)	none
Clc1ccc(-n2cnnn2)cc1	none
CCCCCCn1cc(CN2CC(N3CCN(CCO)CC3)CS2(=O)=O)nn1 (configuration not stated)	none (no result: CF NFkB block, PPC-1+TRAIL kill, KKLEB tox, Peg3 promoter)
CC(C)(C)c1nc(NC(=O)Nc2ccccc2)sc1Br	CF NFkB block 69 | CF NFkB inh conf 65
COc1cc(C=C(c2nc3ccccc3s2)c2nc3ccccc3s2)cc(OC)c1O	none
c1ccc2c(-c3cncc4ccccc34)cncc2c1	CF NFkB block 76 (no result: PPC-1+TRAIL kill) | CF NFkB inh conf 43
Clc1cncc(Cl)c1N/N=C/c1ccncc1	CF NFkB block 81 | CF NFkB inh conf 78
CCOc1ncccc1C(=O)NNC(=O)CSc1ccc(Cl)cc1	none (no result: PPC-1+TRAIL kill)
O=c1c2cc(F)ccc2sn1-c1ccccc1Cl	CF NFkB block 51 (no result: PPC-1+TRAIL kill) | CF NFkB inh conf inactive
CCCc1c(C(=O)N/N=C(/C)c2ccncc2)nnn1-c1nonc1N	none (no result: PPC-1+TRAIL kill)
COc1ccc(NC(=O)Cn2nnc(C(=O)Nc3ccc(F)c(Cl)c3)c2N)cc1	CF NFkB block 61 (no result: PPC-1+TRAIL kill) | CF NFkB inh conf inactive
C[C@H](CO)N1C[C@H](C)[C@@H](CN(C)S(=O)(=O)c2ccccc2)Oc2c(NC(=O)Nc3ccc4c(c3)OCO4)cccc2C1=O	none (no result: PPC-1+TRAIL kill)
Cn1c(N2CCN(C(c3ccccc3)c3ccccc3)CC2)nc2c1c(=O)[nH]c(=O)n2C	CF NFkB block 68.9 (no result: PPC-1+TRAIL kill) | CF NFkB inh conf 83.9
Cc1cc(S(=O)(=O)N2CCOCC2)ccc1NC(=O)c1ccc(F)cc1	none (no result: PPC-1+TRAIL kill)
Oc1cc(NCc2ccc(F)cc2)cc2cccnc12	C8 TRAIL sens 54, CF NFkB block 51 (no result: PPC-1+TRAIL kill) | CF NFkB inh conf inactive
CCc1nc(Cl)c(C#N)c2c1CSC(C)(C)C2	CF NFkB block 58 | CF NFkB inh conf 42
CCN(CC(=O)Nc1ccc(OC)cc1)C(=O)c1cc(-c2cccs2)nn1-c1ccccc1	CF NFkB block 54 (no result: PPC-1+TRAIL kill) | CF NFkB inh conf 51
CCOC(=O)C1CCN(C(=O)COC(=O)c2nn(C)c(=O)c3ccccc23)CC1	none (no result: PPC-1+TRAIL kill)
